Source: the supplement of paper PMC12669032

Tests used:
Experiment in all cases: growth AUC relative to DMSO control (median of replicates) (fraction); higher = more growth (less inhibition), active = hit call of the paper
Conditions in all cases: 20 µM; 24 h;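 active = AUC reduced over 20% with Padj below 0.05 in at least 2 of 3 replicates; inactive = otherwise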
Coprococcus comes = tested on: Coprococcus comes
Procedure, shortened: (§1)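 In round-bottom 96-well plates sealed with pierced gas-permeable seals, gut bacterial monocultures in mGAM were grown anaerobically at 37 °C from OD600 0.05 with 20 µM compound (1% DMSO). OD600 readings were taken hourly for 24 h, and the minimum OD was set to 0. Area under the growth curve was then normalised to the plate median of solvent-only wells, or to row and column medians on the industrial chemical plate. The value given is the median of three biological replicates grown on separate days.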

Escherichia coli ED1a = tested on: Escherichia coli ED1a
Procedure, shortened: as §1

Escherichia coli IAI1 = tested on: Escherichia coli IAI1
Procedure, shortened: as §1

Eubacterium rectale = tested on: Eubacterium rectale
Procedure, shortened: as §1

[1] = tested on: Fusobacterium nucleatum subsp. animalis
Procedure, shortened: as §1

Lactobacillus gasseri = tested on: Lactobacillus gasseri
Procedure, shortened: as §1

Lactobacillus paracasei = tested on: Lactobacillus paracasei
Procedure, shortened: as §1

Odoribacter splanchnicus = tested on: Odoribacter splanchnicus
Procedure, shortened: as §1

[2] = tested on: Parabacteroides distasonis
Procedure, shortened: as §1

Parabacteroides merdae = tested on: Parabacteroides merdae
Procedure, shortened: as §1

Roseburia intestinalis = tested on: Roseburia intestinalis
Procedure, shortened: as §1

Streptococcus salivarius = tested on: Streptococcus salivarius
Procedure, shortened: as §1

Measured: growth AUC

CCCN(CCOc1c(Cl)cc(Cl)cc1Cl)C(N)=O
inactive: Coprococcus comes 1 | Escherichia coli ED1a 1.01 | Escherichia coli IAI1 0.985 | Eubacterium rectale 1 | [1] 0.935 | Lactobacillus gasseri 0.946 | Lactobacillus paracasei 0.851 | Odoribacter splanchnicus 0.978 | [2] 0.949 | Parabacteroides merdae 0.977 | Roseburia intestinalis 0.939 | Streptococcus salivarius 0.972

CCCCCCCC/C=C\CCCCCCCCCCCCC
inactive: Coprococcus comes 1 | Escherichia coli ED1a 0.987 | Escherichia coli IAI1 1.03 | Eubacterium rectale 0.946 | [1] 0.961 | Lactobacillus gasseri 1.08 | Lactobacillus paracasei 0.875 | Odoribacter splanchnicus 0.968 | [2] 1.01 | Parabacteroides merdae 0.991 | Roseburia intestinalis 1.07 | Streptococcus salivarius 1.03

CC(C)C1C2CCC1c1c(NC(=O)c3cn(C)nc3C(F)F)cccc12 (stereo not given)
inactive: Coprococcus comes 0.966 | Escherichia coli ED1a 1 | Escherichia coli IAI1 0.957 | Eubacterium rectale 0.971 | [1] 0.906 | Lactobacillus gasseri 0.702 | Lactobacillus paracasei 0.965 | Odoribacter splanchnicus 0.758 | Parabacteroides merdae 0.862 | Roseburia intestinalis 0.861 | Streptococcus salivarius 0.927
active: [2] 0.533

COc1c(I)cc(C#N)cc1I
inactive: Coprococcus comes 0.973 | Escherichia coli ED1a 1 | Escherichia coli IAI1 0.975 | Eubacterium rectale 1 | [1] 0.981 | Lactobacillus gasseri 0.895 | Lactobacillus paracasei 0.911 | Odoribacter splanchnicus 1.03 | [2] 0.966 | Parabacteroides merdae 0.944 | Roseburia intestinalis 0.989 | Streptococcus salivarius 0.982

COc1ccc(NC(=O)N(C)C)cc1Cl
inactive: Coprococcus comes 1.03 | Escherichia coli ED1a 0.981 | Escherichia coli IAI1 0.957 | Eubacterium rectale 1.01 | [1] 0.973 | Lactobacillus gasseri 0.916 | Lactobacillus paracasei 1.02 | Odoribacter splanchnicus 1.1 | [2] 0.99 | Parabacteroides merdae 0.916 | Roseburia intestinalis 0.925 | Streptococcus salivarius 0.927

COC(=O)c1ccc(C)cc1C1=NC(C)(C(C)C)C(=O)N1 (racemic)
inactive: Coprococcus comes 0.993 | Escherichia coli ED1a 0.969 | Escherichia coli IAI1 0.97 | Eubacterium rectale 1.03 | [1] 0.916 | Lactobacillus gasseri 0.931 | Lactobacillus paracasei 0.959 | Odoribacter splanchnicus 1.07 | [2] 1.03 | Parabacteroides merdae 0.976 | Roseburia intestinalis 0.934 | Streptococcus salivarius 0.97

CC(C)N(C(=O)C(=O)O)c1ccc(F)cc1
inactive: Coprococcus comes 0.985 | Escherichia coli ED1a 1.03 | Escherichia coli IAI1 1.02 | Eubacterium rectale 1.05 | [1] 1.18 | Lactobacillus gasseri 1.05 | Lactobacillus paracasei 1 | Odoribacter splanchnicus 1.04 | [2] 1 | Parabacteroides merdae 1.01 | Roseburia intestinalis 0.998 | Streptococcus salivarius 1.05

CCc1ccc(C(c2ccc(CC)cc2)C(Cl)Cl)cc1
inactive: Coprococcus comes 1.04 | Escherichia coli ED1a 1.02 | Escherichia coli IAI1 1.01 | Eubacterium rectale 0.935 | [1] 0.939 | Lactobacillus gasseri 0.938 | Lactobacillus paracasei 0.996 | Odoribacter splanchnicus 1 | [2] 0.976 | Parabacteroides merdae 0.882 | Roseburia intestinalis 1 | Streptococcus salivarius 0.963

O=C(NCc1ncc(C(F)(F)F)cc1Cl)c1c(Cl)cccc1Cl
inactive: Coprococcus comes 1.03 | Escherichia coli ED1a 0.963 | Escherichia coli IAI1 1.03 | Eubacterium rectale 0.98 | [1] 1.01 | Lactobacillus gasseri 1.04 | Lactobacillus paracasei 0.981 | Odoribacter splanchnicus 0.938 | [2] 0.971 | Parabacteroides merdae 0.979 | Roseburia intestinalis 0.968 | Streptococcus salivarius 0.967

C#CCOC(=O)[C@@H](C)Oc1ccc(Oc2ncc(Cl)cc2F)cc1
inactive: Coprococcus comes 0.978 | Escherichia coli ED1a 1.01 | Escherichia coli IAI1 0.987 | Eubacterium rectale 0.982 | [1] 0.903 | Lactobacillus gasseri 0.962 | Lactobacillus paracasei 0.997 | Odoribacter splanchnicus 0.982 | [2] 1 | Parabacteroides merdae 0.979 | Roseburia intestinalis 1.06 | Streptococcus salivarius 0.959

CCCCOCCOC(=O)COc1nc(Cl)c(Cl)cc1Cl
inactive: Coprococcus comes 0.982 | Escherichia coli ED1a 0.994 | Escherichia coli IAI1 0.973 | Eubacterium rectale 1.02 | [1] 0.984 | Lactobacillus gasseri 0.917 | Lactobacillus paracasei 0.962 | Odoribacter splanchnicus 1.09 | [2] 0.978 | Parabacteroides merdae 0.956 | Roseburia intestinalis 0.995 | Streptococcus salivarius 0.998

CCNc1nc(N)[nH]c(=O)n1
inactive: Coprococcus comes 1.02 | Escherichia coli ED1a 0.991 | Escherichia coli IAI1 1 | Eubacterium rectale 0.995 | [1] 0.953 | Lactobacillus gasseri 1.01 | Lactobacillus paracasei 1.02 | Odoribacter splanchnicus 1.01 | [2] 1.04 | Parabacteroides merdae 0.995 | Roseburia intestinalis 1.06 | Streptococcus salivarius 0.978

O=c1cc(Cl)[nH]nc1-c1ccccc1
inactive: Coprococcus comes 0.973 | Escherichia coli ED1a 0.956 | Escherichia coli IAI1 0.954 | Eubacterium rectale 0.939 | [1] 0.995 | Lactobacillus gasseri 0.992 | Lactobacillus paracasei 0.748 | Odoribacter splanchnicus 1.02 | [2] 1.02 | Parabacteroides merdae 0.982 | Roseburia intestinalis 0.977 | Streptococcus salivarius 1.03

O=C(NC(=O)c1c(F)cccc1F)Nc1cc(C(F)(F)F)cc(C(F)(F)F)c1Cl
inactive: Coprococcus comes 0.932 | Escherichia coli ED1a 0.949 | Escherichia coli IAI1 0.971 | Eubacterium rectale 0.941 | [1] 0.989 | Lactobacillus gasseri 1.33 | Lactobacillus paracasei 0.861 | Odoribacter splanchnicus 0.936 | [2] 0.948 | Parabacteroides merdae 0.951 | Roseburia intestinalis 0.942 | Streptococcus salivarius 0.922

Oc1ccc2nc(-c3cscn3)[nH]c2c1
inactive: Coprococcus comes 0.994 | Escherichia coli ED1a 0.988 | Escherichia coli IAI1 0.974 | Eubacterium rectale 1.01 | [1] 0.975 | Lactobacillus gasseri 0.869 | Lactobacillus paracasei 0.997 | Odoribacter splanchnicus 1.01 | [2] 1.02 | Parabacteroides merdae 0.958 | Roseburia intestinalis 1.03 | Streptococcus salivarius 1.07

NC(=O)Cc1cccc2ccccc12
inactive: Coprococcus comes 1.04 | Escherichia coli ED1a 0.99 | Escherichia coli IAI1 1.01 | Eubacterium rectale 0.994 | [1] 1.06 | Lactobacillus gasseri 1.04 | Lactobacillus paracasei 1.01 | Odoribacter splanchnicus 0.992 | [2] 1.01 | Parabacteroides merdae 1.01 | Roseburia intestinalis 1.05 | Streptococcus salivarius 1.05

N#Cc1ccccc1NC(=O)c1snc(Cl)c1Cl
inactive: Coprococcus comes 0.967 | Escherichia coli ED1a 0.993 | Escherichia coli IAI1 0.995 | Eubacterium rectale 1.04 | [1] 1.09 | Lactobacillus gasseri 1 | Lactobacillus paracasei 1.01 | Odoribacter splanchnicus 1.01 | [2] 1 | Parabacteroides merdae 1.02 | Roseburia intestinalis 0.992 | Streptococcus salivarius 0.991

COC(=O)C(C)Oc1cc(Cl)c(Cl)cc1Cl (stereo not given)
inactive: Coprococcus comes 1 | Escherichia coli ED1a 0.985 | Escherichia coli IAI1 1.05 | Eubacterium rectale 0.975 | [1] 1.03 | Lactobacillus gasseri 1.12 | Lactobacillus paracasei 0.883 | Odoribacter splanchnicus 0.927 | [2] 0.994 | Parabacteroides merdae 0.974 | Roseburia intestinalis 1.01 | Streptococcus salivarius 1.02

CC1(C)C(=O)Oc2ccc(OS(C)(=O)=O)cc21
inactive: Coprococcus comes 0.992 | Escherichia coli ED1a 0.984 | Escherichia coli IAI1 1.01 | Eubacterium rectale 1.03 | [1] 1.1 | Lactobacillus gasseri 0.983 | Lactobacillus paracasei 0.965 | Odoribacter splanchnicus 0.993 | [2] 1.01 | Parabacteroides merdae 0.979 | Roseburia intestinalis 1.02 | Streptococcus salivarius 1.02

COC(=O)CC(NC(=O)[C@@H](NC(=O)OC(C)C)C(C)C)c1ccc(Cl)cc1 (stereo not given in full)
inactive: Coprococcus comes 0.954 | Escherichia coli ED1a 1.02 | Escherichia coli IAI1 0.986 | Eubacterium rectale 0.993 | [1] 1.11 | Lactobacillus gasseri 1.01 | Lactobacillus paracasei 0.992 | Odoribacter splanchnicus 0.87 | [2] 0.954 | Parabacteroides merdae 1.01 | Roseburia intestinalis 0.975 | Streptococcus salivarius 0.953
